Results reported in paper PMC7862700, “An all-to-all approach to the identification of sequence-specific readers for epigenetic DNA modifications on cytosine”.

Assays:
Assay in all cases: DAPPL (digital affinity profiling via proximity ligation, sequencing); 10 mM Tris-HCl pH 7.5, 50 mM NaCl, 1 mM DTT, 4% glycerol, room temperature, 30 min; GST-TFs on glutathione beads, 16-mer random dsDNA library, 0.1% formaldehyde crosslink after washing; high values mean tight binding
[1] = target: T1, FLI1 (Homo sapiens, UniProt Q01543 1-452); details: protein: recombinant; tags: N-terminal GST; dsDNA, one strand shown
T1 sequence: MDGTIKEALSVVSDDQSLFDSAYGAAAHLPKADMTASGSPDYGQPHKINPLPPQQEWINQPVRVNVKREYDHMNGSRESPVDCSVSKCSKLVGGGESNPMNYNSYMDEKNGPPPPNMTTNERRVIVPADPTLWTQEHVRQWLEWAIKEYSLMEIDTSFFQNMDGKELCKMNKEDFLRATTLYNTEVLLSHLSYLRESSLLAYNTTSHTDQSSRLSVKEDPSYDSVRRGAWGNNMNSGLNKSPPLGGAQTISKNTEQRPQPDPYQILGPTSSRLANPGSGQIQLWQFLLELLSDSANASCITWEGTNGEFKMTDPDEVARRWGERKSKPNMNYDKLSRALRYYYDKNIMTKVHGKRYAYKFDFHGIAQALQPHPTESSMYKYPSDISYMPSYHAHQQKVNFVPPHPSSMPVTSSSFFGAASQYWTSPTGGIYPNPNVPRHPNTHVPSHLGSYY
Method in brief: (§1)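 Sequencing on an Illumina NextSeq500 followed washing, crosslinking with 0.1% formaldehyde, proximity ligation (BsaI/T4 ligase, 1 h, 37 °C) and PCR amplification of pools that had been incubated for 30 min at room temperature with 200 nmole of a random double-stranded 16-mer DNA library in Tris/NaCl/DTT/glycerol buffer. Each pool held DNA-barcoded human transcription factors, expressed in yeast as GST fusions and captured on glutathione beads, plus a tag-only sample. Binding signal is a hexamer's read frequency for a factor divided by its frequency in the tag-only sample.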

[2] = target: T2, ELK1 (Homo sapiens, UniProt P19419 1-428); details: protein: recombinant; tags: N-terminal GST; dsDNA, one strand shown
T2 sequence: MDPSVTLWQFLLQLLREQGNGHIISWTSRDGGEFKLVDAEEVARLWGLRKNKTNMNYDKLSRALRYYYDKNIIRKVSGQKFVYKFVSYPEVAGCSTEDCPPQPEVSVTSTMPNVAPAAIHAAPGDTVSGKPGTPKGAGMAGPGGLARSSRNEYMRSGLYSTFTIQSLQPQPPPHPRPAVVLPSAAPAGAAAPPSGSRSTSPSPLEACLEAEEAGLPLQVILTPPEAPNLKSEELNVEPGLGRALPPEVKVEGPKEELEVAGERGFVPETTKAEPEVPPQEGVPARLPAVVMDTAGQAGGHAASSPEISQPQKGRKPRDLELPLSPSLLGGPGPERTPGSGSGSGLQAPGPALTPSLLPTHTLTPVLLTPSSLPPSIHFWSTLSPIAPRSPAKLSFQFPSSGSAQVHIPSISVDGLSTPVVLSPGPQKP
Method in brief: as §1

[3] = target: T3, GABPA (Homo sapiens, UniProt Q06546 1-454); details: protein: recombinant; tags: N-terminal GST; dsDNA, one strand shown
T3 sequence: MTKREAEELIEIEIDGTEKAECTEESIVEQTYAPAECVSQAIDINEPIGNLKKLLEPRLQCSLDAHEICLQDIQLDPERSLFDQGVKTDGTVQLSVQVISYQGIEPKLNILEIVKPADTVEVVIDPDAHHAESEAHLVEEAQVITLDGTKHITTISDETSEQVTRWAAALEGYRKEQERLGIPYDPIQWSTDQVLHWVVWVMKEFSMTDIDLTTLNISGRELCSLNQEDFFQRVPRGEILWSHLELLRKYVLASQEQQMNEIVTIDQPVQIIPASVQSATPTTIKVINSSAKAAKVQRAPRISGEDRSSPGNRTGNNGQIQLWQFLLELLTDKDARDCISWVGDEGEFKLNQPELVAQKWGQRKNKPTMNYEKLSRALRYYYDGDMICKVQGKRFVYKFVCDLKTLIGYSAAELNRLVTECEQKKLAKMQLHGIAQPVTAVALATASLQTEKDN
Method in brief: as §1

[4] = target: T4, ERG (Homo sapiens, UniProt P11308 1-479); details: protein: recombinant; tags: N-terminal GST; dsDNA, one strand shown
T4 sequence: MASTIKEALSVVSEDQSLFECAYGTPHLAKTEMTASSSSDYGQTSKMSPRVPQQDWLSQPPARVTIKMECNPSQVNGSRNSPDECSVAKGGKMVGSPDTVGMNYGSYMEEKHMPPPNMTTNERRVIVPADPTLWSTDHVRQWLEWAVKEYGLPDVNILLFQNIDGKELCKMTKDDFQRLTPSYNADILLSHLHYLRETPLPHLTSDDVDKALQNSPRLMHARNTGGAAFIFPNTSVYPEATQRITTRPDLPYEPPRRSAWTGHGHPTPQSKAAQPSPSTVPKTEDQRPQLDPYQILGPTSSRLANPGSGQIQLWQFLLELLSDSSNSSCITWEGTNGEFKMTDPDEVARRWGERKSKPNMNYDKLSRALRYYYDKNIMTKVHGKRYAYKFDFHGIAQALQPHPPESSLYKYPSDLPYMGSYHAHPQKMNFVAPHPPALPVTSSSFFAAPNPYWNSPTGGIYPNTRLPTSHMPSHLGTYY
Method in brief: as §1

[5] = target: ELF1 (Homo sapiens, UniProt P32519 1-619); details: protein: recombinant; tags: N-terminal GST; dsDNA, one strand shown
Method in brief: as §1

[6] = target: T5, EHF (Homo sapiens, UniProt Q9NZC4 1-300); details: protein: recombinant; tags: N-terminal GST; dsDNA, one strand shown
T5 sequence: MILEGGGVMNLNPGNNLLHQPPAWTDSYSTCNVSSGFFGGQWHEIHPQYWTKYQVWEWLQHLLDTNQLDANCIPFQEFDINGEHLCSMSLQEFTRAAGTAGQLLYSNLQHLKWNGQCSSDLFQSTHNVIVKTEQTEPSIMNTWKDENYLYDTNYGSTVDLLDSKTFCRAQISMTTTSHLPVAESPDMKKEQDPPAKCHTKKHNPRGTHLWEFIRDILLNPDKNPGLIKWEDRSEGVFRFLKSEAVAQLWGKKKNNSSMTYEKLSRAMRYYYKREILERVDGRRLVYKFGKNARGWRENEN
Method in brief: as §1

[7] = target: SPI1 (Homo sapiens, UniProt P17947 1-270); details: protein: recombinant; tags: N-terminal GST; dsDNA, one strand shown
Method in brief: as §1

[8] = target: SPIB (Homo sapiens, UniProt Q01892 1-262); details: protein: recombinant; tags: N-terminal GST; dsDNA, one strand shown
Method in brief: as §1

[9] = target: T6, ELK3 (Homo sapiens, UniProt P41970 1-407); details: protein: recombinant; tags: N-terminal GST; dsDNA, one strand shown
T6 sequence: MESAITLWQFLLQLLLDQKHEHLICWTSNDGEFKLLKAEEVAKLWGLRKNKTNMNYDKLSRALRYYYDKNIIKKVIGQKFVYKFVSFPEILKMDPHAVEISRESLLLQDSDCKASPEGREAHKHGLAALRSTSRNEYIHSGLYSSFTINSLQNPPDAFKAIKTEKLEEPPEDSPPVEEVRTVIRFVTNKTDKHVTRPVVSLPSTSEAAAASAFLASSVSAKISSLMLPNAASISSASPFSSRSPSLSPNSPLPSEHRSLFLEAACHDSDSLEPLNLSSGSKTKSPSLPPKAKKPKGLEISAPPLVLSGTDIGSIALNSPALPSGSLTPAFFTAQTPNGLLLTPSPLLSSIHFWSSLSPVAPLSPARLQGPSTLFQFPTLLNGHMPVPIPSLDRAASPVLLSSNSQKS
Method in brief: as §1

[10] = target: T7, FEV (Homo sapiens, UniProt Q99581 1-238); details: protein: recombinant; tags: N-terminal GST; dsDNA, one strand shown
T7 sequence: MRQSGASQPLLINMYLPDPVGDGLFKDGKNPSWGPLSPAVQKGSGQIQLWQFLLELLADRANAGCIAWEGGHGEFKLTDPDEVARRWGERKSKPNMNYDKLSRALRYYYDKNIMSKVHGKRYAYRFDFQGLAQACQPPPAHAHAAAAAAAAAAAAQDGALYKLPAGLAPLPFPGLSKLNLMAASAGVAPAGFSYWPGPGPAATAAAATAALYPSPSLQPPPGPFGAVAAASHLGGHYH
Method in brief: as §1

[11] = target: ETV5 (Homo sapiens, UniProt P41161 1-510); details: protein: recombinant; tags: N-terminal GST; dsDNA, one strand shown
Method in brief: as §1

[12] = target: HSF1 (Homo sapiens, UniProt Q00613 1-529); details: protein: recombinant; tags: N-terminal GST; chain copies: 3; dsDNA, one strand shown
Method in brief: as §1

[13] = target: T8, SPIC (Homo sapiens, UniProt Q8N5J4 1-248); details: protein: recombinant; tags: N-terminal GST; dsDNA, one strand shown
T8 sequence: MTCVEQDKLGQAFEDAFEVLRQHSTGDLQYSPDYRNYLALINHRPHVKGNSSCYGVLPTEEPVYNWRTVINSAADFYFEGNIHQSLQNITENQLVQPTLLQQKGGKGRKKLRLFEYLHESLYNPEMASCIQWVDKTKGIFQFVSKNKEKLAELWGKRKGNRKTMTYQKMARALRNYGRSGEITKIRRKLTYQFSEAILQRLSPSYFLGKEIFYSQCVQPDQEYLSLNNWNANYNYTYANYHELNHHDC
Method in brief: as §1

[14] = target: ELF4 (Homo sapiens, UniProt Q99607 1-663); details: protein: recombinant; tags: N-terminal GST; dsDNA, one strand shown
Method in brief: as §1

[15] = target: T9, ELK4 (Homo sapiens, UniProt P28324-2 1-405); details: protein: recombinant; tags: N-terminal GST; dsDNA, one strand shown
T9 sequence: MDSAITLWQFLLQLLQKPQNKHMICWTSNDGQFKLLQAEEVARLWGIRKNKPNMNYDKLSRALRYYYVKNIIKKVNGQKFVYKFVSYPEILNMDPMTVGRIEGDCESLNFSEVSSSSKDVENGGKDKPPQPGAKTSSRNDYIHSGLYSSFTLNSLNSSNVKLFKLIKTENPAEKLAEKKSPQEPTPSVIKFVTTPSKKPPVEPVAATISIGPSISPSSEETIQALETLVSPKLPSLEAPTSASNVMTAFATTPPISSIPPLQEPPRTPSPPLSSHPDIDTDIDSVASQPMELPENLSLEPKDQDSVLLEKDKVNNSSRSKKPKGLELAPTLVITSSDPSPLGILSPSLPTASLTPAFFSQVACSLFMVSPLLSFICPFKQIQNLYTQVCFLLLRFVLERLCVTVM
Method in brief: as §1

[16] = target: T10, ETV2 (Homo sapiens, UniProt O00321 1-342); details: protein: recombinant; tags: N-terminal GST; dsDNA, one strand shown
T10 sequence: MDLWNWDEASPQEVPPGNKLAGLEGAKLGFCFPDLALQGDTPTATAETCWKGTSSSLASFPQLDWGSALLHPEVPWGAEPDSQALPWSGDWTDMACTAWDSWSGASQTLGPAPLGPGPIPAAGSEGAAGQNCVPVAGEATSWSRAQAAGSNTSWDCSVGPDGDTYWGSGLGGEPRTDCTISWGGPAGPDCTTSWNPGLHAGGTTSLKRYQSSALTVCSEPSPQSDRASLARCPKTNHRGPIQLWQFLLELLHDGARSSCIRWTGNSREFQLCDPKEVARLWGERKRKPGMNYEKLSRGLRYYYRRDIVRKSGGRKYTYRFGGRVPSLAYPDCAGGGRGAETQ
Method in brief: as §1

[17] = target: T11, ELF3 (Homo sapiens, UniProt P78545 1-371); details: protein: recombinant; tags: N-terminal GST; dsDNA, one strand shown
T11 sequence: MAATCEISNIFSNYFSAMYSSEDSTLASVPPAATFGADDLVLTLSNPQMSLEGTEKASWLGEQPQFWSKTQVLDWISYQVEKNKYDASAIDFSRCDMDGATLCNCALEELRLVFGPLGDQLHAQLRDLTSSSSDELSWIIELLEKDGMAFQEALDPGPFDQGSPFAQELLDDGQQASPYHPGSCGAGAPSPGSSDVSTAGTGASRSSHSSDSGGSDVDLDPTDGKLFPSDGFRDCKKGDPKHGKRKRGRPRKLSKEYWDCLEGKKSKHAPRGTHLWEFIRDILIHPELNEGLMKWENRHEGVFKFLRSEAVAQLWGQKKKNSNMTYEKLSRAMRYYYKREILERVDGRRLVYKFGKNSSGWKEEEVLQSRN
Method in brief: as §1

[18] = target: CRX (Homo sapiens, UniProt O43186 1-299); details: protein: recombinant; tags: N-terminal GST; dsDNA, one strand shown
Method in brief: as §1

[19] = target: ETV1 (Homo sapiens, UniProt P50549 1-477); details: protein: recombinant; tags: N-terminal GST; dsDNA, one strand shown
Method in brief: as §1

ELF4, sequence (Q99607 whole entry): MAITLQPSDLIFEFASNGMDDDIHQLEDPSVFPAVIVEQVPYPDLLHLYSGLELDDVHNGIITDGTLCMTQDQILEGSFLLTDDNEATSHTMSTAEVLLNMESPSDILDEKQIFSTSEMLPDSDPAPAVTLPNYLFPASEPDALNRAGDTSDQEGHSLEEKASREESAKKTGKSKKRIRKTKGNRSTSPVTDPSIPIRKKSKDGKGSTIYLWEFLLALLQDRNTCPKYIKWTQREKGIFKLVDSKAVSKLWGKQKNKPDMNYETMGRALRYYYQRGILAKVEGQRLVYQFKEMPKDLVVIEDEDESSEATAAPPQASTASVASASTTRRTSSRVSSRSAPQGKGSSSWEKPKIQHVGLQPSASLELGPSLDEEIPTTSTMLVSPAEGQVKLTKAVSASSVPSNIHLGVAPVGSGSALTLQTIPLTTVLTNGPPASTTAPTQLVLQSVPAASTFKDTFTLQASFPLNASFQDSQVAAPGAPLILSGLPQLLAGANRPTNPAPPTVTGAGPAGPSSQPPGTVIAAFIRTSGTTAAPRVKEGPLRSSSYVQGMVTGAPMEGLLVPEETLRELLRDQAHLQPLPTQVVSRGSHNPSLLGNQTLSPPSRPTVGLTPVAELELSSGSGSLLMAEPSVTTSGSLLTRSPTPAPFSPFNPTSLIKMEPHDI
SPIB, sequence (Q01892 whole entry): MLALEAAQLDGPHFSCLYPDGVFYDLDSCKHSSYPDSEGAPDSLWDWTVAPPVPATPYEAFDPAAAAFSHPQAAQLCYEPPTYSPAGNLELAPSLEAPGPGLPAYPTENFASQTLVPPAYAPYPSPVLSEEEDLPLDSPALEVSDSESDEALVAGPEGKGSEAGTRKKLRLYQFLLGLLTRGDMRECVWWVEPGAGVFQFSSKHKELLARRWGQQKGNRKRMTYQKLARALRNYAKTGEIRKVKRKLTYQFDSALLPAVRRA
HSF1, sequence (Q00613 whole entry): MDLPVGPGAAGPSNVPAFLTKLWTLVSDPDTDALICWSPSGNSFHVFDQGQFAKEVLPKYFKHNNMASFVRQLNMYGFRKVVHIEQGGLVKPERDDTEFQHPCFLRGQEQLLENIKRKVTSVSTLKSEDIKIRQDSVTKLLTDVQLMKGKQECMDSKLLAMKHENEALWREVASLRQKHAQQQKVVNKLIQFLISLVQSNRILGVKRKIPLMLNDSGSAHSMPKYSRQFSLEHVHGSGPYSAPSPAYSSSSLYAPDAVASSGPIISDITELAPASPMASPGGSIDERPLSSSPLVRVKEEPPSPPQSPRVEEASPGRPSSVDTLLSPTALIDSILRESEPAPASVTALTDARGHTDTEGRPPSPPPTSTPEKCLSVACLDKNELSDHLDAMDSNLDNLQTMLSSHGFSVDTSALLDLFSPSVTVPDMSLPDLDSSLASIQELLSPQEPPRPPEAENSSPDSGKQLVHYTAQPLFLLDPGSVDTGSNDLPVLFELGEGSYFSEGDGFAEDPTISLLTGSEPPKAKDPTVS
ETV1, sequence (P50549 whole entry): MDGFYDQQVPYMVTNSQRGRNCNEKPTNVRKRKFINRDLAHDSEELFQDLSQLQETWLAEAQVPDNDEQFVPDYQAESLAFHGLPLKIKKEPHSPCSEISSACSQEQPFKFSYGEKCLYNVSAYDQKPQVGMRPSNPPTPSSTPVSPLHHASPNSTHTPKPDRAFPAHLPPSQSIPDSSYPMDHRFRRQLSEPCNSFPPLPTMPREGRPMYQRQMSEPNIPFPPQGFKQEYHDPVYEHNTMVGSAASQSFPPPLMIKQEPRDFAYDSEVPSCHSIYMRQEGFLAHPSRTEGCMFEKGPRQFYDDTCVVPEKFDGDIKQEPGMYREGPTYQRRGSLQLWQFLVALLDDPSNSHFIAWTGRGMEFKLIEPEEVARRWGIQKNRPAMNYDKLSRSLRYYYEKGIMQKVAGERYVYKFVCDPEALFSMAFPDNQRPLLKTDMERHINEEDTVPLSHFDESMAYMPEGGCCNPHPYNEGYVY
ETV5, sequence (P41161 whole entry): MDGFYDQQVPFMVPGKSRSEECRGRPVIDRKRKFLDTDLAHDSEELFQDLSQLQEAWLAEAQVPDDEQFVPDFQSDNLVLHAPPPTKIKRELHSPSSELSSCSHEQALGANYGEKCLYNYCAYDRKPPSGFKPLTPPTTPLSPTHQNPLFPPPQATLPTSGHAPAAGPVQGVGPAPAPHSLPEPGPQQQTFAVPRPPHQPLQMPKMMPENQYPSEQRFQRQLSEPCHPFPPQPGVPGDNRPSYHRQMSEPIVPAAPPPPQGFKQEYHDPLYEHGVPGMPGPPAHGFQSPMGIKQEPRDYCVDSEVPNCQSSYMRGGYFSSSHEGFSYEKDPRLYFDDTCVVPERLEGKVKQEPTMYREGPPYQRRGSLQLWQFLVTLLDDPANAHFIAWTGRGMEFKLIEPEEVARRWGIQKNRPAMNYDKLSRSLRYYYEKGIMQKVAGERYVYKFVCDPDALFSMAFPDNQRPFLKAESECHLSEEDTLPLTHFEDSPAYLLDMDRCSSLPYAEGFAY
CRX, sequence (O43186 whole entry): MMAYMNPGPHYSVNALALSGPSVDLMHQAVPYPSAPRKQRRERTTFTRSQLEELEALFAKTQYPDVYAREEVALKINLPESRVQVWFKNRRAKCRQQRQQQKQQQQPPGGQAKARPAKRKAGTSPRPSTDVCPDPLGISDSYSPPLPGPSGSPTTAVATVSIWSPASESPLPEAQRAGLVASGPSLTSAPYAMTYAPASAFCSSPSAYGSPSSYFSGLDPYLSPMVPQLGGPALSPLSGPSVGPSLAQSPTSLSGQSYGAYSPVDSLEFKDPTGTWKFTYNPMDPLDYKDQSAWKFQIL
ELF1, sequence (P32519 whole entry): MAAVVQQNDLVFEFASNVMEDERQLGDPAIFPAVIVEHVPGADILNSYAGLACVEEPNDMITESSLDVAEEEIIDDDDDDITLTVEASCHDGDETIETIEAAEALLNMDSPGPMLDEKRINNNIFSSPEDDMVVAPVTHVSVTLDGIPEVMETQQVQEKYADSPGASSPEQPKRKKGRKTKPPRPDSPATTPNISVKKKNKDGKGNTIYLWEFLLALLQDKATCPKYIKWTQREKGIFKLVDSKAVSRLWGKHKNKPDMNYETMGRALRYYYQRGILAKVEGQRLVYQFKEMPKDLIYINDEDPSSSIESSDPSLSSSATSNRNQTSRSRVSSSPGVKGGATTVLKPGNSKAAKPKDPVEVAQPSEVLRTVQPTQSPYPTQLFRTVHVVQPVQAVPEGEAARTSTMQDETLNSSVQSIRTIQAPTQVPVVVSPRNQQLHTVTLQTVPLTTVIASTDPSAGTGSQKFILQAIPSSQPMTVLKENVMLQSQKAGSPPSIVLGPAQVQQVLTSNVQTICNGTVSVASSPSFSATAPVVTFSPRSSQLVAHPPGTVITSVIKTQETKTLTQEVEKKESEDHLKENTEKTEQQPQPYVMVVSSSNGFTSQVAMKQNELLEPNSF

TCACAC
binding signal [1]: 1.31 fold enrichment (6-mer frequency, TF over GST control)
binding signal [2]: 1.19 fold enrichment (6-mer frequency, TF over GST control)
binding signal [3]: 1.34 fold enrichment (6-mer frequency, TF over GST control)
binding signal [4]: 1.31 fold enrichment (6-mer frequency, TF over GST control)
binding signal [5]: 1.32 fold enrichment (6-mer frequency, TF over GST control)
binding signal [6]: 1.3 fold enrichment (6-mer frequency, TF over GST control)
binding signal [7]: 1.23 fold enrichment (6-mer frequency, TF over GST control)
binding signal [8]: 1.29 fold enrichment (6-mer frequency, TF over GST control)
binding signal [9]: 1.46 fold enrichment (6-mer frequency, TF over GST control)
binding signal [10]: 1.35 fold enrichment (6-mer frequency, TF over GST control)
binding signal [11]: 1.31 fold enrichment (6-mer frequency, TF over GST control)
binding signal [12]: 1.06 fold enrichment (6-mer frequency, TF over GST control)
binding signal [13]: 1.24 fold enrichment (6-mer frequency, TF over GST control)
binding signal [14]: 1.36 fold enrichment (6-mer frequency, TF over GST control)
binding signal [15]: 1.31 fold enrichment (6-mer frequency, TF over GST control)
binding signal [16]: 1.29 fold enrichment (6-mer frequency, TF over GST control)
binding signal [17]: 1.19 fold enrichment (6-mer frequency, TF over GST control)
binding signal [18]: 1.07 fold enrichment (6-mer frequency, TF over GST control)
binding signal [19]: 1.33 fold enrichment (6-mer frequency, TF over GST control)
